PubChem BioAssay AID1619 (SRMLSC, 2009)
Screen size: about 220,000 compounds; about 830 (0.38%) were called active.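 Rule for the calls: active = compound inhibiting the enzyme by more than half at any dose during confirmatory dose-response retesting; inconclusive = strong single-dose inhibitors picked by rank but not retested; inactive = the rest.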 These entries were drawn from the full list. Entries with a potency or affinity are not part of this list.

target: Leucine aminopeptidase (Plasmodium falciparum (isolate 3D7)) (UniProt Q8IL11); assay: P. falciparum M17LAP inhibitors, primary screen, biochemical, fluorogenic H-Leu-NHMec substrate, 1536-well (AID 1619); conditions: recombinant M17LAP, H-Leu-NHMec fluorogenic kinetic assay; at 30 µM; active compounds read high;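 note: plate controls were full reaction with DMSO carrier for no effect and no enzyme background for full effect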
Sequence (Q8IL11 whole entry, looked up): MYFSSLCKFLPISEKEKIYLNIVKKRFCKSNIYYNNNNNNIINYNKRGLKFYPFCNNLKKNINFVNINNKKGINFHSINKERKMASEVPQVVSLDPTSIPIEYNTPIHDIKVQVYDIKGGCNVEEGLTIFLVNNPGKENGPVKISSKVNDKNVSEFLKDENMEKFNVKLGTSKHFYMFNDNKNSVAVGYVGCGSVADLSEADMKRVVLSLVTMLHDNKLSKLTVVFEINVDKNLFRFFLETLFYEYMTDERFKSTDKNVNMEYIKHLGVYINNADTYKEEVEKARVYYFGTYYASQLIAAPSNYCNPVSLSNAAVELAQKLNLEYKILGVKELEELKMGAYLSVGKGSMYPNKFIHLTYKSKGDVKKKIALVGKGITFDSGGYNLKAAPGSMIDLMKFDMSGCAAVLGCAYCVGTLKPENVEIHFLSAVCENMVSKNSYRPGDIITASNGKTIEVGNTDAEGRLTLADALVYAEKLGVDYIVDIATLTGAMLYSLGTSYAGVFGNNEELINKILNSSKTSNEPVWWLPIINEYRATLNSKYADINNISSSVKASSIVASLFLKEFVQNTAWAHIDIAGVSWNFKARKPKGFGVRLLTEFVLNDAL

inhibition, inactive:
CCCCOC(=O)c1ccc(NC(=O)C(=O)NCCN(C)C)cc1 4.81%
Cn1cnc([N+](=O)[O-])c1Oc1cccc(O)c1 -5.34%
Cc1noc(NS(=O)(=O)c2ccc(NC(=O)CSc3nc4ccccc4[nH]3)cc2)c1C -54.8%
Cc1cc(NS(=O)(=O)c2ccc(NC(=O)Nc3cccc(Cl)c3)cc2)no1 41%
O=C(CSc1ccccc1)Nc1ccc(S(=O)(=O)Nc2ncccn2)cc1 4.72%
Cc1noc(NS(=O)(=O)c2ccc(NC(=O)CSc3ncccn3)cc2)c1C -8.95%
Cc1cc(C)nc(NC(=O)CSc2nc3ccccc3s2)n1 -0.55%
O=C(CSc1nc2ccccc2s1)Nn1cnnc1 6.17%
Cc1cc(NS(=O)(=O)c2ccc(NC(=O)Nc3ccccc3)cc2)no1 53.6%
Cc1cc(C)nc(SCC(=O)Nc2ccc(S(=O)(=O)Nc3ncccn3)cc2)n1 0.08%
Cc1nn(-c2ccccc2)c(Cl)c1/C=C(\C#N)C(=O)NC(C)C 0.39%
COCc1cc(C)nc(N/N=C/c2ccc(Cl)c(Cl)c2)c1C#N -7.61%
O=[N+]([O-])c1ccc(Nc2c3ccccc3nc3ccccc23)cc1 -29.4%
Cc1ccc(NC(=O)CN2C(=O)N/C(=C\c3cccnc3)C2=O)cc1 2.33%
Cc1ccc(Cn2c(SCc3cccnc3)nc3c2c(=O)n(C)c(=O)n3C)cc1 5.09%
CC(=O)Nc1ccc(NC(=O)CN(c2cccc(C)c2)S(C)(=O)=O)cc1 1.19%
CCc1cccc(NC(=O)CCc2nc(-c3cccs3)no2)c1 17.6%
CCNC(=S)Nc1ccc(Cl)c([N+](=O)[O-])c1 -6.59%
NC(=O)CC(NC(=O)Cc1ccc(Br)cc1)c1ccc(NCc2ccc(F)c(F)c2)c([N+](=O)[O-])c1 (centres undefined) -2.21%
Cc1cc(C)nc(SCC(=O)Nc2ccc(S(=O)(=O)Nc3onc(C)c3C)cc2)n1 -13.9%
Cc1noc(NS(=O)(=O)c2ccc(NC(=O)CSc3n[nH]c(-c4ccccc4)n3)cc2)c1C -60.9%
Cc1noc(NS(=O)(=O)c2ccc(N/C=C/C(=O)c3ccc4c(c3)OCO4)cc2)c1C 36.4%
Cc1noc(NS(=O)(=O)c2ccc(N/C=C/C(=O)c3ccc(F)cc3)cc2)c1C 20.6%
Cc1cc(C)c(C(=O)Nc2ccc(S(=O)(=O)Nc3onc(C)c3C)cc2)c(C)c1 -10.6%
Cc1cc(C(=O)Nc2ccc(S(=O)(=O)Nc3onc(C)c3C)cc2)c(C)o1 -21.9%
CCSc1cnn(-c2ccccc2)c(=O)c1SCC 9.04%
Cc1ccc(C(=O)O)cc1NC(=O)C1CCCN1S(=O)(=O)c1cccc2nsnc12 (centres undefined) -2.3%
CC(=O)Nc1ccccc1OCC(=O)NC(C)c1ccc(F)cc1 (centres undefined) 7.52%
CCOC(=O)c1oc2ccccc2c1NC(=O)c1ccc(S(=O)(=O)N2CCCC2)cc1 -6.8%
S=c1[nH]nc(-c2cc(-c3ccccc3)n[nH]2)n1/N=C/c1ccc(Cl)cc1 1.35%
O=C(Nc1ccc(Cl)cc1)c1csc(-c2ccccc2)n1 -10.4%
CC(C)OC(=O)/C(C#N)=C/c1cn(C)c2ccccc12 -3.85%
COCc1[nH]nc2c1C1(CCSCC1)C(C#N)=C(N)O2 11.4%
CC(=O)N1CCC2(CC1)C(C#N)=C(N)Oc1n[nH]c(C(F)(F)F)c12 -15.9%
Cc1ccc(SCc2[nH]nc3c2C2(C(=O)Nc4ccc(F)cc42)C(C#N)=C(N)O3)cc1 (centres undefined) 10.5%
CC(=O)N1CCC2(CC1)C(C#N)=C(N)Oc1n[nH]c(C)c12 8.86%
CCCC(=O)Nc1ccc(C(=O)NN2C(=O)c3ccccc3C2=O)cc1 -2.16%
O=C(c1ccccn1)N(Cc1ccco1)C1(C(=O)NC2CCCCC2)CCCCC1 1.03%
CC1CCCCN1CC(=O)Nc1cc(S(=O)(=O)N2CCOCC2)ccc1N1CCCC1 (centres undefined) 4.92%
Cc1ccc(NC(=O)N2CCCCC2)cc1NC(=O)N1CCCCC1 -2.13%
CC1(C)CC(CC(=O)NNc2nc(-c3ccccc3)cs2)C(=O)O1 (centres undefined) 12.7%
CC1CC(CC(=O)Nc2nc(-c3ccccc3)cs2)C(=O)O1 (centres undefined) 2.05%
C/C(CC1CC(COCC(C)C)OC1=O)=N\Nc1nc(-c2ccccc2)cs1 (centres undefined) 10.7%
CC1CC(CC(=O)NNc2nc(-c3ccccc3)cs2)C(=O)O1 (centres undefined) 12.5%
O=C(CN(Cc1ccco1)S(=O)(=O)c1ccccc1)N/N=C/c1ccccc1C(=O)O 38.3%
CCOc1cc(C(=O)OCC(=O)Nc2cc(C)on2)ccc1OCC(C)C -3.97%
Cc1ccccc1NC(=O)Cn1nnc(-c2ccc(N3CCOCC3)cc2)n1 2.77%
COc1ccccc1N(CC(=O)Nc1cc(C)on1)S(=O)(=O)c1ccc(Cl)cc1 -0.47%
NC(=O)[C@@H]1CCCN1Cc1nc(-c2cccs2)no1 -3.71%
CCOC(=O)/C(C#N)=C/C=C1\C=Cc2ccccc2N1CC 1.1%
CCOC(=O)/C(C#N)=C/N=c1ccc(C)cn1C 12.6%
C=CCN1C=C/C(=C\C=C(C#N)C#N)c2ccccc21 -9.06%
CCCN1C=CC(=CC=C(C#N)C#N)C=C1 40.8%
CCOC(=O)/C(C#N)=C/C=C1/C=CC=CN1C 20%
CCCCCCN1C=CC(=C/C=C(\C#N)C(=O)OCC)C=C1 -2.08%
CCOC(=O)/C(C#N)=C\N(C)C 5.6%
CCOC(=O)/C(C#N)=C\c1ccc(CC)s1 14.8%
CCOC(=O)c1nnn(-c2nonc2-n2cccc2)c1CCl 7.36%
COC(=O)CN(c1ccccc1OC)S(=O)(=O)c1ccccc1 -2.64%
